# Screen size: about 10,000 compounds; about 320 (3.2%) were called active. This excerpt belongs to a sample that is enriched for actives. Values without a mark were called inactive. No stated cut-off is given here; in the data, active means CPE inhibition mostly above about 9.1% (no sharp cut-off); inactive means mostly below about 7.2%.
# Experiment: Dengue virus cytopathic effect inhibitors, cell-based, CPE readout, HTS (AID 540333)
# Conditions: Dengue virus CPE inhibition in host cells, at 20 µM; stronger effect = higher value
row,SMILES,CPE inhibition
1,Cc1ccc(C(=O)CCC(=O)Nc2ccc(Cl)c(S(=O)(=O)Nc3cccc(Cl)c3)c2)cc1,4.45%
2,COC(=O)c1ccc(CSc2nnc(CS(=O)Cc3ccc(Br)cc3)n2-c2ccccc2)cc1 (configuration not stated),9.53%
3,Cc1c(Cl)cccc1Nc1nc(N)nc(CSc2nc3ccccc3s2)n1,10.3% (active)
4,Cc1ccc(S(=O)(=O)N(C)Cc2ccc(C(=O)N/N=C/c3ccc(OC(F)F)cc3OC(F)F)cc2)cc1,2.12%
5,Cc1ccc(C)c(OCC(=O)Nc2ccc(S(=O)(=O)Nc3ccccn3)cc2)c1,0.235%
6,O=C1C(Cc2cccc([N+](=O)[O-])c2)SC(=Nc2ccccc2)N1c1ccccc1 (configuration not stated),2.22%
7,CCN(C(=O)COC(=O)/C=C/c1ccc(O)c(OC)c1)C1CCS(=O)(=O)C1 (configuration not stated),0.935%
8,COc1ccc(NS(=O)(=O)c2ccc(OC)c(NC(=O)CCC3CCCCC3)c2)cc1,0.695%
9,COC(=O)c1c(NC(=O)C2C3C=CC(CC3)C2C(=O)O)sc(C)c1C (configuration not stated),inactive
10,Cc1ccc(C)c(S(=O)(=O)Nc2nc(C)c(C(=O)Nc3ccccc3)s2)c1,inactive
11,COc1ccc(C2=NN(C(=O)/C=C/c3ccccc3)C(c3ccccc3)C2)c(OC(C)=O)c1 (configuration not stated),8.13%
12,O=C(CSc1ccc(Cl)cc1)Nc1ccc(-c2nc3ccccc3[nH]2)cc1,1%
13,Cc1cccc(-c2nsc(SCC(=O)NCc3ccc4c(c3)OCO4)n2)c1,0.255%
14,Cc1ccc(Oc2nc3ccccn3c(=O)c2/C=C(\C#N)C(=O)Nc2c(C)n(C)n(-c3ccccc3)c2=O)c(C)c1,0.875%
15,Cc1ccc(NC(=O)CSc2ncnc3ccccc23)cc1S(=O)(=O)N1CCCCC1,2.42%
16,O=C1N=C(N2CCCC2)CN1c1ccccc1,0.23%
17,O=C1c2ccccc2S(=O)(=O)c2cc(C(=O)N3CCN(c4ncccn4)CC3)ccc21,0.735%
18,O=C(NC(=S)Nc1ccccn1)c1ccco1,1.33%
19,CCOC(=O)c1c(C)nc2ccc(Cl)cc2c1-c1ccccc1,0.765%
20,COC(=O)c1c(NC(NC(=O)C(C)C)C(Cl)(Cl)Cl)sc2c1CCC2 (configuration not stated),13.8% (active)
21,CCC1Nc2ncnc(N3CCOCC3)c2N(Cc2ccc(Br)cc2)C1=O (configuration not stated),inactive
22,CC(Sc1ncnc2ccccc12)C(=O)Nc1ccc2c(c1)OCCO2 (configuration not stated),12.4% (active)
23,Cc1ccc(NC(=O)CSC2=NCCN2)cc1,0.905%

row,SMILES,CPE inhibition
1,N#Cc1ccc(COC(=O)CSc2nnc(N)s2)cc1,0.615%
2,Cc1ccnc(NC(=S)NC(=O)c2cncc(Br)c2)c1,0.165%
3,O=C(COC(=O)c1ccccc1Nc1ccccc1)Nc1ccccc1,1.4%
4,Fc1ccccc1NC(=S)NCc1ccc2c(c1)OCO2,0.705%
5,CC(C)C(=O)NC(=S)Nc1ccc(S(=O)(=O)N2CCCC2)cc1,inactive
6,Cc1ccc(C(=O)OC(C(=O)Nc2ccc(Cl)cc2C(F)(F)F)c2ccccc2)cc1 (configuration not stated),7.33%
7,Cc1c(NC(=O)/C(C#N)=C/c2ccc(-c3ccccc3Cl)o2)c(=O)n(-c2ccccc2)n1C,3.41%
8,Cn1cc(C(=O)N2CCc3ccccc32)cn1,inactive
9,CN(C)S(=O)(=O)n1cnc([C@@H]2[C@H]3C(=O)OC[C@@H]3C[C@@]23N=CN(Cc2ccccc2)C3=O)c1,0.215%
10,CN(C)c1ccc(NS(=O)(=O)c2ccc(Cl)cc2)cc1,0.45%
11,O=C(NC(=S)NC1CCCC1)c1ccccc1Br,0.11%
12,CCOC(=O)C(=O)NNc1ccc(C)cc1,inactive
13,COc1cc(C)c(S(=O)(=O)N2CCN=C2c2ccccc2)cc1C,inactive
14,O=C(CCc1nc2ccccc2c(=O)[nH]1)OCC(=O)c1ccc(C2CCCCC2)cc1,1.97%
15,COc1ccc(C(=O)NC(=S)N(CCC(C)C)c2c(N)n(Cc3ccccc3)c(=O)[nH]c2=O)cc1,0.675%
16,c1cnc2cc(-c3ccsc3)ncc2c1,0.12%
17,COc1ccc(NCc2ccc([N+](=O)[O-])s2)c(OC)c1,11.8% (active)
18,Cc1ccc(N=Nc2ccc(O)c3ncccc23)cc1,0.345%
19,Cc1ccc(-c2csc3nc(SCC(=O)N(C)C)n(Cc4ccccc4)c(=O)c23)cc1,21.1% (active)
20,O=C(N=C1c2ccccc2CN1c1ccccc1)c1cccc([N+](=O)[O-])c1,inactive
21,CCn1ncc(/C=C/C(=O)C2CC2)c1C,2.21%
22,COc1cc(NC(=O)COC(=O)/C=C/c2ccccc2Cl)cc(OC)c1,22.1% (active)
23,CC(=O)Nc1sc(C)c(C)c1C(=O)OCC(=O)N(CC(C)C)C1CCS(=O)(=O)C1 (configuration not stated),1.31%

row,SMILES,CPE inhibition
1,CN(CC(=O)Nc1ccc(S(=O)(=O)N2CCCC2)cc1)Cc1cccc(Cl)c1Cl,9% (active)
2,O=C(O)c1cccc(-c2nc3ccccc3[nH]2)c1,0.345%
3,C/C(=N\Nc1ccc(Cl)c(Cl)c1)c1ccc(-n2ccnc2)cc1,inactive
4,COc1ccc(NC(=O)CCCC2CCCCC2)cc1S(=O)(=O)N1CCCCC1,0.425%
5,Cc1ccc(NS(=O)(=O)c2ccc(C3CCCCC3)cc2)cc1,21.5% (active)
6,CCCN(CC(=O)Nc1ccc(F)c(F)c1F)CC(=O)Nc1c(Cl)cccc1Cl,1.15%
7,COc1ccc(C2C3CCCCC3(O)CCN2C(=O)c2cccs2)cc1 (configuration not stated),2.42%
8,C/C(=N\Nc1ccccn1)c1ccc(S(=O)(=O)NCc2ccco2)cc1,inactive
9,CC(C)(C)NC(=O)COC(=O)c1ccccc1Nc1ccc(SC(F)F)cc1,16.6% (active)
10,CCO[C@@H]1OC(C(=O)O)=C[C@H](c2cn(C(C)=O)c3ccccc23)[C@H]1CCCO,inactive
11,CC(C)(C)c1nnc(N/N=C/c2ccccc2)n(N)c1=O,2.69%
12,O=C(O)c1ccc(NC(=O)c2cccc(N3C(=O)C4C5CCC(C5)C4C3=O)c2)cc1 (configuration not stated),1.22%
13,COCCn1c(=NC(=O)c2nc3ccccc3s2)sc2cc(S(C)(=O)=O)ccc21,6.63%
14,COc1ccc(N(C(=O)C2COc3ccccc3O2)C(C(=O)NC2CCCCC2)c2ccccc2)cc1OC (configuration not stated),4.27%
15,O=C(CCc1ccccc1)NCCSCc1c(F)cccc1Cl,inactive
16,Cc1ccc(SCc2cc(=O)[nH]c(Nc3nc(C)c4ccc(C)cc4n3)n2)cc1,2.63%
17,CC(C)(C)c1ccc(S(=O)(=O)N2CCCCC2)cc1,9.75% (active)
18,CCCc1cc(=O)[nH]c(SCC(=O)N2CCN(S(=O)(=O)c3ccc4ccccc4c3)CC2)n1,inactive
19,NS(=O)(=O)c1ccc(NC(=S)N2CCN(c3ccccc3)CC2)cc1,0.43%
20,COc1ccc(NC(=O)CN2CCC(Cc3ccccc3)CC2)cc1S(=O)(=O)N1CCOCC1,0.605%
21,Cn1cc([N+](=O)[O-])c(C(=O)N/N=C/c2ccc([N+](=O)[O-])cc2)n1,0.11%
22,COc1cccc(-c2ncc3ccccc3c2CO)c1,inactive
23,O=C(NC(=S)NC1CCSC1=O)c1cccs1 (configuration not stated),12.2% (active)

row,SMILES,CPE inhibition
1,CC1(C(=O)NC(=S)N(Cc2ccccc2)c2ccccn2)CC1(Cl)Cl (configuration not stated),0.075%
2,Cc1ccc(NC(=O)C(OC(=O)c2ccc(NC(N)=O)cc2)c2ccccc2)cc1Cl (configuration not stated),15.2% (active)
3,Cc1cc(C(=O)OC(C(=O)Nc2ccc(C)c(Cl)c2)c2ccccc2)c(C)o1 (configuration not stated),14.6% (active)
4,CC/C(=N\N=C1\SC(C)C(=O)N1Cc1ccco1)c1ccccc1 (configuration not stated),22.7% (active)
5,COc1cc(C#Cc2c(C=O)n(C)c3ccccc23)cc(OC)c1,8.36% (active)
6,CCN1CCN(C(=S)NC(C)c2ccccc2)CC1 (configuration not stated),inactive
7,CC(=O)N1N=C(c2ccc(Br)cc2)CC1c1cn(C)c2ccccc12 (configuration not stated),16% (active)
8,CCC(=O)Nc1ccc(NC(=O)/C=C/c2ccc(Cl)cc2)cc1,21.6% (active)
9,O=C1NC(c2ccc(-c3ccccc3[N+](=O)[O-])o2)C(C(=O)c2ccc(F)cc2)C(O)(C(F)(F)F)N1 (configuration not stated),23.4% (active)
10,CCOC(=O)C1=C(C)NC(=O)C1CC(=O)O (configuration not stated),inactive
11,Cc1ccc(-n2c(SCC(=O)N/N=C/c3ccc(C)s3)nnc2-c2ccccc2)cc1,6.83%
12,O=C(Nc1ccc(Cl)c([N+](=O)[O-])c1)c1ccncc1,0.365%
13,S=C(Nc1ccc(Br)cc1)NC1CCCCC1,4.99%
14,N#CC1=C(N)Oc2cc(O)c(C=Nc3ccccc3)cc2C1c1ccccc1 (configuration not stated),5.12%
15,CCOc1cccc(/C=N/NC(=S)Nc2cc(S(=O)(=O)N3CCOCC3)ccc2N2CCOCC2)c1O,inactive
16,CC12CCC(C(=O)N(c3ccc(Cl)cc3)C1=O)C2(C)C (configuration not stated),inactive
17,Cc1ccccc1-n1c(C)nnc1SCC(=O)NC1CCCc2ccccc21 (configuration not stated),0.065%
18,Cc1ccc(-c2nn(-c3ccccc3)cc2/C=C/C(=O)Nc2nccs2)cc1,3.35%
19,Cn1cc([N+](=O)[O-])c(C(=O)Nc2ccn(C34CC5CC(CC(C5)C3)C4)n2)n1,9.72% (active)
20,CC(C)c1ccc(NC(=S)NCCc2c[nH]c3ccccc23)cc1,inactive
21,Cc1ccc(NC(=O)c2cncc(Br)c2)cc1S(=O)(=O)N(C)C,inactive
22,O=C(c1cccc(NS(=O)(=O)c2ccc(F)c(F)c2)c1)N1CCN(Cc2ccccc2)CC1,inactive
23,O=[N+]([O-])c1cccc(C(=S)N2CCN(c3ccccc3)CC2)c1,0.055%
